Pf growth 96h: Primary qHTS for delayed death inhibitors of the malarial parasite plastid, 96 hour incubation | P. falciparum luciferase reporter growth, 96 h | Potency, µM (doses to about 28.7 µM), without a hit: at the highest dose activity change, negative = inhibition, actives largely listed as inhibitors | 320,000 compounds, 6.9% hits; further: potency means the concentration at half of the fitted maximal effect; on the % scale 0 is the no-effect control and ±100 the full control effect
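Luminescence readout: decreased luciferase signal marks inhibited growth of reporter-expressing P. falciparum in infected red cells (2% hematocrit, 0.05% parasitemia final), exposed to compound two generations (96 h, 37 C, 5% CO2).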
Pf growth 48h: Primary qHTS for delayed death inhibitors of the malarial parasite plastid, 48 hour incubation | P. falciparum luciferase growth in erythrocytes, 48 h | Potency, µM (top dose mostly 28.7 µM), inactives show top-dose activity change, negative = inhibition, actives largely listed as inhibitors | 310,000 compounds, 5.9% hits | AID 504832, 2011; further: potency means the concentration at half of the fitted maximal effect; on the % scale 0 is the no-effect control and ±100 the full control effect
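First compound was added to culture medium, then infected red cells at 0.1% parasitemia and 2% hematocrit (final). After incubation at 37 C under 5% CO2, luciferase detection reagent was dispensed and light output recorded.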
Sm TGR inh: qHTS Assay for the Inhibitors of Schistosoma Mansoni Peroxiredoxins. Schistosoma mansoni thioredoxin glutathione reductase (TGR), Q962Y6. purified TGR, DTNB reduction, TNB absorbance 405 nm. Potency, µM (titrated, usually from 114 µM), for the others: top-dose activity change, negative = inhibition, actives largely listed as inhibitors. 360,000 compounds, 3% hits. AID 485364, 2010; further: potency means the concentration at half of the fitted maximal effect; on the % scale 0 is the no-effect control and ±100 the full control effect; nearly all actives have a fitted effect of over 60% in size
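TGR 20 nM + NADPH 100 uM (dispensed conc.), cpd preinc 15 min RT; start with NADPH (500 uM addition) then DTNB (15 mM addition). Kinetic TNB absorbance, 405 nm filter. Four-parameter Hill fit across titration.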
SARS PLpro yeast: qHTS of Yeast-based Assay for SARS-CoV PLP; 330,000 compounds, 0.19% hits; AID 485353, 2010; Potency, µM (top dose mostly 32.9 µM), for inactives: at the top dose activity, positive = growth rescue, hits mostly activators; S. cerevisiae expressing SARS-CoV PLpro, growth rescue; calls by dose curve; further: potency means the concentration at half of the fitted maximal effect; 0% is about no effect; nearly all actives have a fitted effect of over 55% in size
HCMV inh: qHTS Assay for inhibitors of the human cytomegalovirus (HCMV). AID 1259415, 2018. 410,000 compounds, 4.5% hits. activity change, negative = inhibition, % at 57.5 µM. HFF cells, HCMV-luciferase reporter, 72 h; stronger effect = lower value; in the data active means activity change below about -60%; inconclusive means no clear call, values can overlap the other calls; inactive means above about -39%; further: on the % scale 0 is the no-effect control and ±100 the full control effect
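Steps: HFFs plated, 16 h 37C; compounds added; HCMV-luciferase added to MOI 1 PFU/cell; 72 h 37C; OneGlo reagent, 5 min room temperature; luminescence read, normalized to controls.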
HCV inhibitor: qHTS Assay for Inhibitors of Hepatitis C Virus (HCV); Potency, µM (titrated, usually from 41.8 µM), without a hit: at the highest dose activity change, negative = inhibition, usual class: inhibitors; 340,000 compounds, 3.4% hits; Huh7.5.1 HCVcc-Cre infection, luciferase reporter, 44 h; AID 651820, 2012; further: potency means the concentration at half of the fitted maximal effect; on the % scale 0 is the no-effect control and ±100 the full control effect
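Cells seeded at 1,000/well and cultured 4 h, then compounds added followed by HCVcc-Cre virus (~0.5 moi). After 44 h further culture, luciferase substrate was added, plates held 15 min at room temperature, and luminescence read for 15 sec.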
Starred values were filed as active, the others as inactive; ? = inconclusive; . = no result given; [ ] = another dose, or the depositor's remark. Hits are enriched below; roughly 15% of the tested compounds scored in any of these assays. Unless noted, the call rests on the fitted dose curve; in most records, active means well fitted curve in the direction sought with a large enough effect; inconclusive means small, poorly fitted or top-dose-only effect, or another doubt; inactive means no such curve, though single readings can be large; an effect the other way counts as inactive or inconclusive.

SMILES	Pf growth 96h	Pf growth 48h	Sm TGR inh	SARS PLpro yeast	HCMV inh	HCV inhibitor
COc1ccc(-n2c(N3CCN(C)CC3)nc3sc4c(c3c2=O)CCCCC4)cc1	8%[5.75 µM]	-24%	6%	2%	-20	13µM*
Cc1cccc(N2CCN(C(=O)c3ccc(NS(=O)(=O)c4ccc5[nH]c(=O)[nH]c5c4)cc3)CC2)c1C	8.3µM*	?	-5%	2%	-67*	-16%
CC(=O)Nc1ccc(NC(=O)CCS(=O)(=O)c2ccc3c(c2)oc(=O)n3C)cc1	9.3µM*	17%	?	-1%	-13	8%
COc1ccc(N=C2NC(=O)/C(=C/c3ccco3)S2)cc1	9.3µM*	?	32µM*	-2%	-68*	-23%
Cc1ccc(N=c2c([N+](=O)[O-])nn(-c3ccc4c(c3)OCCO4)n2O)cc1F	?	159%	-36%	0%	-85*	?
Cc1ccc(NC(=O)CSc2n[nH]c(-c3ccncc3)n2)cc1C	-23%	12µM*	2%	-3%	30	-13%
O=C1NC[C@@H](CCCCN2C[C@H](Cc3ccc(O)cc3)N(Cc3ccccc3)C(=O)C2=O)N(CCC2CCCCC2)C1=O	.	.	.	.	-22	.
COc1ccc2nc(C)cc(N/N=C/c3cccc(OC)c3O)c2c1	-9%	0.093µM*	6%	-9%	-7	?
Cc1cccc2nc(-c3ccco3)c(Nc3ccc4c(c3)OCCO4)n12	?	?	-23%	-6%	-18	-13%
CC1=NN(c2ccccc2)C(=O)C1N=Nc1ccccc1 (stereo not given)	?	251%	-10%	-10%	63	3%
Cc1oc(-c2cccc(Cl)c2)nc1CN1CCC(C(=O)NCCCN2CCCC2=O)CC1	12µM*	.	4%	1%	-13	-8%
Cc1cc(S(=O)(=O)NCCN2CCOCC2)ccc1Cl	-3%	.	-13%	0%	-5	11%
CN(C)N1C(N)=C(C#N)C(c2ccccc2)C2=C1CC(C)(C)CC2=O (stereo not given)	-10%	.	-8%	-1%	10	-9%
Cc1ccc(N=C2NC(=O)CS2)c(C)c1	21%	2%	-6%	0%	-10	23%
COc1ccc(CCN2C(=O)C3C4CC(C5C(C(=O)O)=NOC45)C3C2=O)cc1OC (stereo not given)	.	5%	19%	26%	-4	?
N#Cc1ccc(-c2ccc(Cl)cc2)nc1SCC(=O)c1cccc(Cl)c1	.	33%	-7%	14%	-61*	9%
CCN(CC)C(=O)Cn1nnc(-c2ccc(C)o2)n1	-14%	5%	25µM*	-11%	-10	5%
Cc1c[nH]c2cccc(OCC(CNC(C)(C)C)OC(=O)c3ccccc3)c12 (stereo not given)	?	?	-10%	1%	?	3%
O=C(CC1C(=O)NCCN1C(=O)c1ccccc1)Nc1cc(Cl)ccc1Cl (stereo not given)	23%	78%	-8%	?	22	.
Cc1nc2ccn(Cc3cccs3)c(=O)c2cc1C(=O)N1CCN(c2ccccc2)CC1	.	.	7%	.	15	.
COc1ccc(OC)c(-c2nn(-c3ccccc3)cc2C(=O)N2CCc3ccccc3C2)c1	?	10µM*	-12%	-7%	-22	?
O=C(c1ccccc1)N1CCN(c2ncnc3c2cnn3-c2ccccc2)CC1	-26%	?	9%	-1%	21	10µM*
Nc1nc(CN2CCN(c3ccccc3)CC2)nc(N2CCCc3ccccc32)n1	9.3µM*	?	?	2%	34	4%
CN(C)c1ccc(C(=O)N/N=C/c2cc(Br)cc(Br)c2O)cc1	?	?	0%	?	-90*	?
COc1ccc(C(=O)NC(=S)NCc2cccnc2)cc1Br	16%	-25%	-35%	15%	?	?
SMILES	Pf growth 96h	Pf growth 48h	Sm TGR inh	SARS PLpro yeast	HCMV inh	HCV inhibitor
Cc1cccc(OCC(=O)N/N=C\c2cc3c(cc2[N+](=O)[O-])OCO3)c1C	?	.	-1%	0%	-24	11µM*
COc1ccc(CN2CCC(Oc3cc(C(=O)NC4CC4)ccc3OC)CC2)c(O)c1	31%	2.3µM*	-2%	3%	2	?
CC(c1ccccc1)N1C(=O)c2ccccc2C1O (stereo not given)	.	.	-21%	-2%	2	9%
O=C(CSc1nnc(SCc2ccccc2)s1)N/N=C/c1ccc(C(=O)O)cc1	24%	71%	10%	1%	-35	24%
CCN(C(=O)Cn1c(=O)oc2cc(S(=O)(=O)N3CCCCC3)ccc21)c1ccccc1	.	.	-4%	.	-19	.
COCCNC(=O)C1(C)CCCN(CCOc2ccc(Cl)cc2)C1 (stereo not given)	.	.	.	.	-1	.
COC(=O)c1ccccc1NC(=O)c1ccc2c(c1)CCN2S(=O)(=O)c1ccc(Cl)cc1	.	.	-2%	.	1	.
Brc1ccc(-c2csc3ncnc(-n4nnc5ccccc54)c23)cc1	?	-14%	7%	1%	-68*	?
COc1ccc(OC)c(NC(=O)N2c3ccccc3Sc3ccccc32)c1	.	.	8%	.	3	.
O=C(CC(c1ccccc1)c1cc(Cl)ccc1O)N1CCOCC1 (stereo not given)	-33%	11%	1%	7%	8	-5%
COc1ccccc1CNC(=O)c1cc2c(=O)oc3ccc(C)cc3c2s1	.	.	-5%	.	5	.
Cc1cc(C)c(S(=O)(=O)Nc2ccc3c(c2)CCC3)c(C)c1	?	-11%	9%	-98%	-85*	11µM*
Cc1cccc(OCC(=O)Nc2nnc(S(=O)(=O)N3CCCCCC3)s2)c1	12µM*	33%	-10%	2%	8	7%
CCOC(=O)C(C)Sc1nc(-c2ccco2)cc(C(F)(F)F)c1C#N (stereo not given)	?	?	22µM*	-3%	-7	-19%
CCc1ccc(CCC(=O)Nc2nc(CC(C)=O)ns2)o1	-18%	?	40µM*	6%	34	?
COc1ccc(C2(O)CCN(CC(=O)Nc3nccs3)CC2)c(OC)c1	-10%	13%	-25%	-8%	36	?
Cc1ccc(C)c(OCc2cc(C(=O)N3CCN(c4ccccc4C)CC3C)no2)c1 (stereo not given)	12µM*	6%	-35%	17%	0	?
CCOC(=O)c1nc2cc3n(c(CC(C)C)c-2c1C)CC(C)=C3C	3.3µM*	1.2µM*	56µM*	4%	-36	-27%

Compound activity from PubChem.
